Source: the supplement of paper PMC10849652
Targets with a hit are over-represented here; the source holds about 8,800 in all. About 0.5% of all pairs of compound and target were hits. A number with no mark means an inactive call.

What was measured:
Test in all cases: log2 fold change, soluble protein after heating vs DMSO (PISA); higher = thermal stabilisation; K562 lysate, 10 uM; active = over 0.2 and 3.5 SD of the protein, either way, in both replicates (recomputed)
nilotinib = compound: Cc1cn(-c2cc(NC(=O)c3ccc(C)c(Nc4nccc(-c5cccnc5)n4)c3)cc(C(F)(F)F)c2)cn1 [nilotinib]
Method in brief: (§1)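 Log-two fold change in thermal stability relative to solvent controls is reported from duplicates. For each sample, crude K562 extract from dounce-homogenised pellets in PBS pH 7.4 with 1 mM MgCl2, at 1 mg/mL protein, was treated with 10 μM compound for 30 min. Aliquots heated for 3 min across 48°C-58°C were pooled, brought to 0.5% NP-40 at 4°C and cleared at 21,000xg for 90 min. The supernatant was quantified by TMTpro 16plex LC-MS/MS with channel sums equalised.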

[1] = compound: Cc1nc(Nc2n[nH]c3c2CN(C(=O)N[C@H](CN(C)C)c2ccccc2)C3(C)C)c2sccc2n1
Method in brief: as §1

dasatinib = compound: Cc1nc(Nc2ncc(C(=O)Nc3c(C)cccc3Cl)s2)cc(N2CCN(CCO)CC2)n1 [dasatinib]
Method in brief: as §1

[2] = compound: Cc1ncc(-c2ccnc(Nc3ccc(S(C)(=O)=O)cc3)n2)n1C(C)C
Method in brief: as §1

[3] = compound: Cn1cc(-c2ccc3c(c2)CCN3C(=O)Cc2cccc(C(F)(F)F)c2)c2c(N)ncnc21
Method in brief: as §1

quisinostat = compound: Cn1cc(CNCC2CCN(c3ncc(C(=O)NO)cn3)CC2)c2ccccc21 [quisinostat]
Method in brief: as §1

tipifarnib = compound: Cn1cncc1[C@@](N)(c1ccc(Cl)cc1)c1ccc2c(c1)c(-c1cccc(Cl)c1)cc(=O)n2C [tipifarnib]
Method in brief: as §1

[4] = compound: NC(=O)Nc1cc(-c2cccc(F)c2)sc1C(=O)N[C@H]1CCCNC1
Method in brief: as §1

[5] = compound: NC(=O)c1cnc(N[C@@H]2CCCC[C@@H]2N)nc1Nc1cccc(-n2nccn2)c1
Method in brief: as §1

[6] = compound: NC1(c2ccc(-c3nc4ccn5c(=O)[nH]nc5c4cc3-c3ccccc3)cc2)CCC1
Method in brief: as §1

UniProt Q9Y2X9, sequence (Q9Y2X9 whole entry, looked up): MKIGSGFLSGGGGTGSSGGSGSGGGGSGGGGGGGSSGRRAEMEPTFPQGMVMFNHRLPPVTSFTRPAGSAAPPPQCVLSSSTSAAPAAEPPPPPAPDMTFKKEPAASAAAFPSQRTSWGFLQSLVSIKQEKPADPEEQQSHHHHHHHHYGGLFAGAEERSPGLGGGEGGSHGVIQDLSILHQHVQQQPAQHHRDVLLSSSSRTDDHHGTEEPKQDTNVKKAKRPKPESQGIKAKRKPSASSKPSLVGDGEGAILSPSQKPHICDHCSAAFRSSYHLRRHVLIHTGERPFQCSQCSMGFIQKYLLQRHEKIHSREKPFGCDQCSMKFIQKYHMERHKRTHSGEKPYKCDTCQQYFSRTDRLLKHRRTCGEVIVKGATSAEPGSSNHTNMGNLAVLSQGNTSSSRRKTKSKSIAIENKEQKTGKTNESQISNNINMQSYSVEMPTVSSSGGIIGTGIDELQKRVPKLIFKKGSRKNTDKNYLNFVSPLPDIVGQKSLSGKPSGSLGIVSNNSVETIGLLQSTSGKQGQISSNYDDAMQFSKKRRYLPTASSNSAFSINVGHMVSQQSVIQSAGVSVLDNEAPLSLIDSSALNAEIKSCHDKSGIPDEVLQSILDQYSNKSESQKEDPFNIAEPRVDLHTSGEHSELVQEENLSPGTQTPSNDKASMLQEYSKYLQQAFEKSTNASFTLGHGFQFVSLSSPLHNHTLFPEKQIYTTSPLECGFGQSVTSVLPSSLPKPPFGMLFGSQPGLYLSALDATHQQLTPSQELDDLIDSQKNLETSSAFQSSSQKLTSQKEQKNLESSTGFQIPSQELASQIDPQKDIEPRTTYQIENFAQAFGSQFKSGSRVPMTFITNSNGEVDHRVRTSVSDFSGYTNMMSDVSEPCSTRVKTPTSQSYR
UniProt Q6PHR2, sequence (Q6PHR2 whole entry, looked up): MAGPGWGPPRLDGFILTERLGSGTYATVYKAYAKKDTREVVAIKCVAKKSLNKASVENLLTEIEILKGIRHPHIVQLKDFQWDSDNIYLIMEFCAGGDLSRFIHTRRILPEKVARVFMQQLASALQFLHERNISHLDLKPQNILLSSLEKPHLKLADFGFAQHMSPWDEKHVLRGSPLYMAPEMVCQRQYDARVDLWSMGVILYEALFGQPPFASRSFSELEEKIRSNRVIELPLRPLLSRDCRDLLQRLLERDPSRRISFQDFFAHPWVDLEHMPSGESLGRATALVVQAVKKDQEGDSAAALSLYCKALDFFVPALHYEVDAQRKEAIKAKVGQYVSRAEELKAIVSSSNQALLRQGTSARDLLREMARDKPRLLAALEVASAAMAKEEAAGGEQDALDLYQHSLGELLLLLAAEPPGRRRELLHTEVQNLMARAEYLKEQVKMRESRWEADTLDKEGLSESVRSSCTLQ
UniProt O75362, sequence (O75362 whole entry, looked up): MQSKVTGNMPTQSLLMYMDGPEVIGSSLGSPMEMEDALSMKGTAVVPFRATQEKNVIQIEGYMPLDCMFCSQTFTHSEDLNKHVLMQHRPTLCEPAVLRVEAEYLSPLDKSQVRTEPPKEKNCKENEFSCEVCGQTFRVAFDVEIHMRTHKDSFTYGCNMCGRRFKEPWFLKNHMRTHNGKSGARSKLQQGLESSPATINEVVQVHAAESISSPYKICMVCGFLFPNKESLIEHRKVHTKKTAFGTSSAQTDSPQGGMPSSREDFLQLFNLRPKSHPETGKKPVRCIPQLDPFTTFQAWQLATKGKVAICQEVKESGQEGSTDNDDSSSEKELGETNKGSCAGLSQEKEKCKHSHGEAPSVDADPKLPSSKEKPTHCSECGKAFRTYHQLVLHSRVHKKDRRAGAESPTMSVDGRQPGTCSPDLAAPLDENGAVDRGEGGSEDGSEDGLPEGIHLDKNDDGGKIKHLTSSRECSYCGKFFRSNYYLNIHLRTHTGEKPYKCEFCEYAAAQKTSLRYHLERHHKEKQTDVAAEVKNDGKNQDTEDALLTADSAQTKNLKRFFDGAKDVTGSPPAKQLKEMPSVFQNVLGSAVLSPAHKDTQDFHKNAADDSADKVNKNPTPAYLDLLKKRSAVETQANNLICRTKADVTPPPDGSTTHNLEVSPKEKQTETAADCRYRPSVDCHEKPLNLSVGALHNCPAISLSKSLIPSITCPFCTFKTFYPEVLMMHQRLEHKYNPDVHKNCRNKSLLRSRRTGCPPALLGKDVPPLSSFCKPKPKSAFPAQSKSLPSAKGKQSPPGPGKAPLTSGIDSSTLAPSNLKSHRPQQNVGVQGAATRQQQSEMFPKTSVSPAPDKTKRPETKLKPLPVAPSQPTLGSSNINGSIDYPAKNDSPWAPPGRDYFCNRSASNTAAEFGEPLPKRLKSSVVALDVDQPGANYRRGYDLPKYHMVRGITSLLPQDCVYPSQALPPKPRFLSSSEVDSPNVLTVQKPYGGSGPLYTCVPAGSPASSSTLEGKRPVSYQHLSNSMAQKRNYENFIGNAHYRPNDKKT
UniProt Q9BTA9, sequence (Q9BTA9 whole entry, looked up): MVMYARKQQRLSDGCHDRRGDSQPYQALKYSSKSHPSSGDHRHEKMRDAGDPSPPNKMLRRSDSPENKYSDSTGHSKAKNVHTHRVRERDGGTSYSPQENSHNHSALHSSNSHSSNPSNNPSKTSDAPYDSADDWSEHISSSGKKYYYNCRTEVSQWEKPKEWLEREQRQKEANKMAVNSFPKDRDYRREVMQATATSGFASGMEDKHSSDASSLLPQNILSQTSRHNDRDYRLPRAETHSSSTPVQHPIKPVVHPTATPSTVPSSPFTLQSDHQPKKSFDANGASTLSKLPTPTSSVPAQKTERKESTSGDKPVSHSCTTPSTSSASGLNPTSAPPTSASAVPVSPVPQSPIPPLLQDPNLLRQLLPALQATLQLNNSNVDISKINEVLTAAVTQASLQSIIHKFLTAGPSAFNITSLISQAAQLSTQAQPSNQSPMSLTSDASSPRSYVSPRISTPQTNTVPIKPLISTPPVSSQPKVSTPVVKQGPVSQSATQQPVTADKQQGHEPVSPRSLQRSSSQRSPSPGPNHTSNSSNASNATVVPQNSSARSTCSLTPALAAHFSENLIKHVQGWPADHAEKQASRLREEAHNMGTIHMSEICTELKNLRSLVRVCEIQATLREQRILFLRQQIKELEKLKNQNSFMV
UniProt Q6EMK4, sequence (Q6EMK4 whole entry, looked up): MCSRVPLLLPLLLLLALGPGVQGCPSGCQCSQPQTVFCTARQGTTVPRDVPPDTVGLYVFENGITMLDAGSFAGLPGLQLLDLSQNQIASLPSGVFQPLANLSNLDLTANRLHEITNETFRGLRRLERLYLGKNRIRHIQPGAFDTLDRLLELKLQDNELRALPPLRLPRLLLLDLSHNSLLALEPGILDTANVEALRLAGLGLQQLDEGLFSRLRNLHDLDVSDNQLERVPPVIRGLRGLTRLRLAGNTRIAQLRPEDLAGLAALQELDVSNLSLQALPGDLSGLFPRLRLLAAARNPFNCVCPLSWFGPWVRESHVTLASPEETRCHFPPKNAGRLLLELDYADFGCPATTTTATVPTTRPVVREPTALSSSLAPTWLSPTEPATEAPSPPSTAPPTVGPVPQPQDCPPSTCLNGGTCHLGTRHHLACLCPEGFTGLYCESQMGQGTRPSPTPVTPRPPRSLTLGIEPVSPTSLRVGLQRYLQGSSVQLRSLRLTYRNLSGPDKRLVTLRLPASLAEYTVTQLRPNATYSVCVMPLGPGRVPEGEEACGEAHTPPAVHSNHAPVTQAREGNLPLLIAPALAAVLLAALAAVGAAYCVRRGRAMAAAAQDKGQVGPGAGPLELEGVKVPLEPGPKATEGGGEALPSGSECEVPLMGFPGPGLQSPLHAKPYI
UniProt Q9UK41, sequence (Q9UK41 whole entry, looked up): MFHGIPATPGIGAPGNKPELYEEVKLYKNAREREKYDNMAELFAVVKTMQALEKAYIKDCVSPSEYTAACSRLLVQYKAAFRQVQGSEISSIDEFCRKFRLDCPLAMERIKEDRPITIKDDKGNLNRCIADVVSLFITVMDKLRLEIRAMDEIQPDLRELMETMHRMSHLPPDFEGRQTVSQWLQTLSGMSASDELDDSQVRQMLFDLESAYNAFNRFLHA
UniProt Q9NZ43, sequence (Q9NZ43 whole entry, looked up): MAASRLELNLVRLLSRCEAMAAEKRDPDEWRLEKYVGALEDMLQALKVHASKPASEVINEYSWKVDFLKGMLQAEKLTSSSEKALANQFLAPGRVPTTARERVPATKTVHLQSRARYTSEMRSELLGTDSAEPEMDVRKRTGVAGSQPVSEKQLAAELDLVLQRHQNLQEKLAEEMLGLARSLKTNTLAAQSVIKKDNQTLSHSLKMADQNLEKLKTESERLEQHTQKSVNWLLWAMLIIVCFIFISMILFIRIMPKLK
UniProt Q9UL40, sequence (Q9UL40 whole entry, looked up): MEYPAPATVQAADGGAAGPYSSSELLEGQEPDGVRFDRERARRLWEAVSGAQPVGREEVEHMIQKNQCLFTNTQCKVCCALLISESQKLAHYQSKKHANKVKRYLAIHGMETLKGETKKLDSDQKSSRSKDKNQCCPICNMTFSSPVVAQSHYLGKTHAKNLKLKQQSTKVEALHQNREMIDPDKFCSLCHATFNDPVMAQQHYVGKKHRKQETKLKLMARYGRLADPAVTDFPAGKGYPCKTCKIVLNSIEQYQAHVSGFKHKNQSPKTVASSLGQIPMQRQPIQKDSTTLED
UniProt P40337, sequence (P40337 whole entry, looked up): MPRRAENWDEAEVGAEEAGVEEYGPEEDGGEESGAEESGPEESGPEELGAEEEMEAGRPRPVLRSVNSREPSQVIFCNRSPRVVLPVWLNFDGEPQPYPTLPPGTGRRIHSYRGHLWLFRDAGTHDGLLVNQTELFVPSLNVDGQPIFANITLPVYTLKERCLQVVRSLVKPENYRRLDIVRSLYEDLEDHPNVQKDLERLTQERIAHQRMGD
UniProt O95619, sequence (O95619 whole entry, looked up): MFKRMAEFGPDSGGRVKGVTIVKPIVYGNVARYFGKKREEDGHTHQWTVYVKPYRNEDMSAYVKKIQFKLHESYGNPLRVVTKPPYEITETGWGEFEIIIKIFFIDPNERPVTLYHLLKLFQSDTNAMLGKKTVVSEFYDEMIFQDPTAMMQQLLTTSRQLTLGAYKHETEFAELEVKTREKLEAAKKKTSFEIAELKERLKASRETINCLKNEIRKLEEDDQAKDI

Target | log2 fold change (nilotinib) | log2 fold change [1] | log2 fold change (dasatinib) | log2 fold change [2] | log2 fold change [3] | log2 fold change (quisinostat) | log2 fold change (tipifarnib) | log2 fold change [4] | log2 fold change [5] | log2 fold change [6]
XPOT (UniProt O43592) | -0.011 | -0.017 | -0.064 | 0 | -0.004 | -0.056 | 0.005 | 0.037 | 0.003 | -0.001
USP48 (UniProt Q86UV5) | -0.016 | -0.045 | -0.016 | -0.032 | 0.005 | 0.19 | 0.033 | -0.077 | 0.005 | -0.012
XPOT (UniProt F5GYW6) |  |  |  |  |  |  |  |  | -0.192 | 
USP3 (UniProt Q9Y6I4) | 0.045 | -0.015 | -0.028 | 0.028 | 0.008 | -0.01 | -0.054 | 0.107 | -0.005 | -0.042
ZNF217 (UniProt O75362) | 0.06 | 0.026 | 0.001 | 0.054 | -0.057 | -0.179 | -0.086 | 0.014 | 0.021 | -0.075
ZNF346 (UniProt Q9UL40) | -0.005 | 0.02 | -0.099 | 0.021 | 0.014 | -0.014 | 0.015 | 0.005 | 0.011 | 0.01
ZYG11A (UniProt Q6WRX3) | 0.151 | -0.077 |  | -0.227 |  |  | -0.124 |  | 0.085 | -0.068
ZNF644 (UniProt Q9H582) | -0.062 | 0.153 | 0.066 | 0.017 | -0.061 | -0.026 | -0.012 | 0.058 |  | -0.167
ZZEF1 (UniProt O43149) | -0.022 | 0 | -0.018 | 0.015 | -0.006 | -0.07 | 0.007 | 0.008 | 0.021 | -0.03
ULK3 isoform 4 (UniProt Q6PHR2) |  |  | 0.035 |  | -0.181 | -0.11 |  | 0.296 | 0.133 | -0.157
VHL (UniProt P40337) | -0.01 | 0.04 | 0 | -0.056 | 0.079 | -0.056 | 0.022 | 0.077 |  | 0.04
ZNF593 (UniProt O00488) |  |  | 0.125 |  | -0.042 | 0.02 |  | 0.063 | 0.295 | 0.03
ZNF652 (UniProt Q9Y2D9) |  |  |  |  |  | 0 |  | -0.036 |  | 
UNC13A (UniProt Q9UPW8) | 0.114 | 0.046 |  | 0.165 |  |  | 0.064 |  |  | -0.048
USP22 (UniProt Q9UPT9) | -0.032 | 0.002 | 0.022 | 0.037 | 0.028 | -0.065 | -0.028 | 0.004 |  | -0.012
ZNF146 (UniProt Q15072) |  |  | -0.028 |  | 0.188 |  |  |  |  | 
ZSWIM8 isoform 4 (UniProt A7E2V4) | -0.009 | 0.129 | 0.085 | 0.07 | 0.042 | -0.051 | -0.065 | 0.067 |  | -0.112

Target | log2 fold change (nilotinib) | log2 fold change [1] | log2 fold change (dasatinib) | log2 fold change [2] | log2 fold change [3] | log2 fold change (quisinostat) | log2 fold change (tipifarnib) | log2 fold change [4] | log2 fold change [5] | log2 fold change [6]
ZSCAN26 (UniProt Q16670) |  |  |  |  |  | 0.169 |  | -0.093 |  | 
YEATS4 (UniProt O95619) | 0.1 | 0.154 | 0.11 | -0.196 | 0.035 | -0.038 | 0.071 | -0.011 | 0.018 | 0.044
WSB1 (UniProt Q9Y6I7) |  |  | -0.194 |  | 0.012 |  |  |  |  | 
YBEY (UniProt P58557) |  |  | 0.067 |  | -0.083 |  |  |  |  | 0.044
ZNF281 (UniProt Q9Y2X9) |  |  | -0.041 |  | 0.031 | 0.151 |  | -0.028 |  | 0.02
WAC isoform 5 (UniProt Q9BTA9) |  |  | -0.336 |  | 0.254 |  |  |  |  | -0.129
WAS (UniProt P42768) | 0.636 (active) | -0.102 | 0.095 | 0.318 | 0.129 |  | -0.064 |  |  | 0.025
UNKL (UniProt E9PDK2) |  |  | -0.216 |  | 0.006 | 0.015 |  | 0.045 |  | 
UTRN isoform 2 (UniProt P46939) |  |  |  |  |  |  |  |  |  | 0.21
URGCP (UniProt Q8TCY9) | 0.028 | 0.079 | -0.204 | -0.04 | -0.145 |  | -0.008 |  |  | 
XPO1 (UniProt O14980) | 0.011 | -0.011 | -0.038 | -0.014 | 0.021 | -0.007 | -0.009 | 0.021 | 0.011 | 0.006
VASN (UniProt Q6EMK4) |  |  | 0.081 |  | 0.027 |  |  |  |  | -0.059
VPS28 (UniProt Q9UK41) | -0.031 | 0.034 | 0.021 | 0.004 | 0.086 | 0.081 | 0.029 | -0.038 | 0.012 | -0.027
USE1 (UniProt Q9NZ43) | -0.019 | 0.038 | 0.068 | 0.057 | 0.02 | 0.08 | -0.021 | 0.029 | -0.027 | 0.025
ZNF318 (UniProt Q5VUA4) | 0.043 | -0.05 | -0.104 | -0.034 | -0.002 | 0.088 | -0.065 | -0.004 | -0.078 | -0.028
ZFYVE19 isoform 3 (UniProt Q96K21) |  |  |  |  |  |  |  |  | -0.002 | 
